# IL1B secr inh: qHTS for Inhibitors of Inflammasome Signaling: IL-1-beta AlphaLISA Primary Screen | THP-1 LPS/ATP IL-1B secretion, AlphaLISA, 16 h; active compounds read low | activity change, % at 57.5 µM | hit rate 4.7% among 360,000; in the data active = activity change below about -50%; inconclusive = mostly about -30% to -49%
#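 Secreted IL-1B measured by AlphaLISA bead assay after 16 h compound exposure of THP-1 cells; compounds (final up to 57.5 uM) added 1 h before LPS (250 ng/mL) and ATP (1.25 mM) stimulation; lower signal means less secretion.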
# TDP1 cell CPT: qHTS for Inhibitors of human tyrosyl-DNA phosphodiesterase 1 (TDP1): qHTS in cells in presence of CPT. chicken DT40 Tdp1-/-;hTDP1 cells + 20 nM CPT, ATP luminescence, 48 h. Potency, µM (titrated, usually from 46.2 µM), for inactives: top-dose activity change, negative = growth inhibition, usual class: inhibitors. hit rate 12% among 420,000; note: potency is the fitted concentration of half-maximal effect; nearly all actives have a fitted effect of over 55% in size
#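 Chicken DT40 Tdp1-/- cells complemented with human TDP1, 400 cells/well, exposed to compounds plus 20 nM camptothecin for at least 48 h at 37 C; viability read as ATP content by CellTiter-Glo luminescence.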
# HT1080NT lethal: qHTS for induction of synthetic lethality in tumor cells producing 2HG: qHTS for the HT-1080-NT fibrosarcoma cell line; HT-1080-NT fibrosarcoma viability, CellTiter-Glo ATP luminescence, 48 h; Potency, µM (titrated, usually from 46.1 µM), for the others: at the highest dose activity, negative = less viability, usual class: cytotoxic; hit rate 1.6% among 360,000;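 note: NT is the 2HG producing partner of a matched IDH1 knockdown line; potency is the fitted concentration of half-maximal effect; 0% = DMSO-treated cells and -100% = media-only wells without cells; nearly all actives have a fitted effect of over 55% in size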
#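 Fibrosarcoma NT cells, 750 per well in 5% FBS RPMI, were exposed to compound for 48 hours. Viability: CellTiter-Glo luminescence.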
# uPA generation: qHTS for Inhibitors of Cell Surface uPA Generation. cell surface uPA generation assay, qHTS. Potency, µM (series often up to 38.3 µM), without a hit: at the top dose activity change, negative = inhibition, hits mostly inhibitors. hit rate 0.31% among 330,000. AID 540303, 2011; active = well fitted inhibition curve with a large enough effect; inconclusive = small, poorly fitted or top-dose-only effect; inactive = no such curve, though single readings can be large or run the other way; tested in mouse RAW 264.7 cells; note: potency is the fitted concentration of half-maximal effect; nearly all actives have a fitted effect of over 55% in size
# TDP1 cell noCPT: qHTS for Inhibitors of human tyrosyl-DNA phosphodiesterase 1 (TDP1): qHTS in cells in absence of CPT; DT40 Tdp1-/- hTDP1 cells, no CPT, ATP luminescence, 48 h; Potency, µM (doses to about 46.2 µM), for the others: at the highest dose activity change, negative = growth inhibition, usual class: inhibitors; hit rate 15% among 420,000; AID 686978, 2013; note: potency is the fitted concentration of half-maximal effect; nearly all actives have a fitted effect of over 55% in size
#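 DT40 Tdp1-/-;hTDP1 cells, no CPT (DMSO vehicle only), 400 cells/well; compounds pin-transferred; ≥48 hr, 37 °C; CellTiter-Glo 30 min RT dark, luminescence read.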
# HT1080 IDH1KD tx: qHTS for induction of synthetic lethality in tumor cells producing 2HG: qHTS for the HT-1080-IDH1KD cell line. hit rate 2% among 360,000. Potency, µM (series often up to 46.1 µM), without a hit: at the highest dose activity, negative = toxicity, usual class: cytotoxic. HT-1080 IDH1 knockdown viability, ATP luminescence, 48 h;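 note: potency is the fitted concentration of half-maximal effect; 0% = DMSO wells and -100% = cell-free medium wells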
#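 Assay cells: HT-1080 with IDH1 knockdown, 750 per well, RPMI/5% FBS. Exposure: 48 h at 37 °C following 2 h pre-incubation. Read: CellTiter-Glo luminescence; fitted concentration-response, curve class assigned.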
# * marks the source's active call; other numbers are inactive results; ? = inconclusive; / = no result shown; [ ] = remark or other dose. This is a sample that favours compounds with a hit; in the whole collection about 19% have one here. Unless noted, calls come from the whole dose curve; as a rule, active = well fitted curve in the direction sought with a large enough effect; inconclusive = small, poorly fitted or top-dose-only effect, or another doubt; inactive = no such curve, though single readings can be large; an effect the other way counts as inactive or inconclusive. Unless noted, % is set by controls: 0 for no effect and ±100 for the full control effect.
SMILES,IL1B secr inh,TDP1 cell CPT,HT1080NT lethal,uPA generation,TDP1 cell noCPT,HT1080 IDH1KD tx
Cc1ccc(S(=O)(=O)NCCC(=O)N2CCN(c3cccc(Cl)c3)CC2)cc1C,-1,15µM*,-3%,-10%,?,-1%
CCN(CC)c1cc(C)c2cc(NC(=O)CNC(C)=O)ccc2n1,-4,32%,-5%,3%,-12%,-3%
CCCCNC(=O)c1ccc2nc(CC)c(N(CC)CCN(C)C)n2c1,10,0%,3%,/,-11%,?
COc1ccc2[nH]cc(CCNC(=O)C3CCCO3)c2c1 (stereo not given),-12,?,1%,-4%,14%,2%
O=S(=O)(Nc1ccc(Cc2ccncc2)cc1)c1ccc(Cl)c(Cl)c1,-10,?,?,/,?,?
Clc1cccc(-c2csc(-c3nc(-c4ccc(Br)s4)cs3)n2)c1,/,-1%,/,/,-2%,/
COc1ccc(F)c(CN2CCC(n3nccc3NC(=O)C3CCOC3)CC2)c1 (stereo not given),27,-8%,2%,2%,-10%,11%
COc1cc(C2c3c(oc4ccc(F)cc4c3=O)C(=O)N2c2nc(C)c(C)s2)cc(OC)c1OC (stereo not given),/,7%,/,/,-1%,/
Cc1ccc2nc(NC(=O)C3CCN(S(=O)(=O)c4cccc5nsnc45)CC3)sc2c1,19,?,0%,-11%,?,-1%
CCOC(=O)c1[nH]c2ccc(OC)cc2c1NC(=S)N1CCN(c2ccccc2OC)CC1,-3,5.2µM*,?,-16%,8.2µM*,13µM*
COc1ccc2c(CCNC(=O)/C=C/c3ccc(OC)c(OC)c3)c[nH]c2c1,-11,?,-23%,-2%,18µM*,-25%
CCc1ccc(NC(=O)c2ccc3c(c2)N(Cc2ccc(C)cc2)CCS3)cc1,/,15µM*,/,/,?,/
COCC(C)n1c(SCC(=O)N2CCc3ccccc3C2)nc2ccccc2c1=O (stereo not given),-24,2.3µM*,-4%,-22%,1.8µM*,-1%
CCC(C)(C)n1nnnc1C(c1cc2ccc(OC)cc2[nH]c1=O)N1CCc2ccccc2C1 (stereo not given),-65*,?,-6%,/,?,?
Cc1cccc(OCCCCc2c(C)n[nH]c2C)c1C,-10,12µM*,?,/,?,?
Cc1cc(C(=O)NNC(=O)C(C)(C)Oc2ccc(Cl)cc2)c(C)o1,4,2%,-2%,8%,?,0%
O=C1N/C(=N\N=C\c2ccccn2)SC1Cc1cccc(SC(F)F)c1 (stereo not given),6,7.3µM*,-6%,-10%,5.8µM*,?
CC(=O)Nc1ccc(S(=O)(=O)Nc2cc(S(=O)(=O)N3CCCCC3)ccc2O)cc1,4,10%,-2%,-1%,-22%,7%
COc1ccc(CCNC2CCC(c3ccccc3)CC2)cc1 (stereo not given),?,-73%,18µM*,-8%,?,?
NNC(=O)CN1C(=O)Nc2ccc(Cl)cc2C1c1ccccc1 (stereo not given),-7,-5%,-1%,7%,3%,4%
Cc1nc(CCNC(=O)CC2C(=O)NCCN2Cc2ccccc2)nc2c1CCC2 (stereo not given),-9,6%,-3%,5%,0%,-9%
CCc1cc2cc(C)ccc2nc1SCC(=O)N1CCN(C(=O)c2ccco2)CC1,-21,13µM*,-10%,5%,21µM*,-3%[9.24 µM]
CC1(C(=O)N/N=C/c2c(F)c(F)c(F)c(F)c2F)CC1(Cl)Cl (stereo not given),-100*,-20%,?,-2%,?,?
CN(C)c1ccc(/C=C/c2nc3ccccc3c(=O)n2CCO)cc1,-9,18µM*,-25%,?,16µM*,?
COc1ccc(CN2CCN(C(=O)c3ccc(CNS(=O)(=O)c4ccc(C)cc4)cc3)CC2)c(OC)c1OC,4,13µM*,-14%,6%,13µM*,-7%
SMILES,IL1B secr inh,TDP1 cell CPT,HT1080NT lethal,uPA generation,TDP1 cell noCPT,HT1080 IDH1KD tx
CCc1ccc(OCCCn2c(CCNC(=O)C3CCCCC3)nc3ccccc32)cc1,/,?,/,/,-21%,/
COCC(=O)N1CCC(Oc2ccc(C(=O)N(C)CCCC3CCCC3)cc2)CC1,13,18µM*,4%,-8%,21µM*,-11%
CC(C)CCN(C(=O)c1csnn1)C(C(=O)NC1CCCCC1)c1ccc(F)cc1 (stereo not given),-57*,-17%,-29%,7%,?,-8%
COc1ccc(CN2C(=O)C(Cc3ccccc3)Nc3ncnc(N4CCN(c5ccccc5)CC4)c32)cc1 (stereo not given),?,?,?,-2%,?,-7%
COc1ccc2c(c1)CCc1cnc(-n3ncc(C(=O)N(C)CC4CCCN(C)C4)c3C)nc1-2 (stereo not given),/,-11%,/,/,-10%,/
COc1ccc(/C=C2\CCC/C(=C\c3ccc(OC)c(OC)c3OC)C2=O)c(OC)c1OC,0,?,1%,3%,16µM*,2%
CCN(c1ccccc1)S(=O)(=O)c1cc(C(=O)Nc2ccc(F)c(F)c2)ccc1F,-89*,23µM*,15µM*,-14%,?,?
Nc1ncccc1OCc1cccc(C(F)(F)F)c1,-51*,-18%,-6%,-4%,6.5µM*,-7%
COc1ccc(C2=Cc3ccccc3C(CC(=O)C3CC3)N2c2ccc(C#CCCO)cc2)cc1 (stereo not given),-7,?,-30%,/,?,?
CNC(=O)c1cccc(NC(=O)CCCNC(=O)c2ccc(Cl)cc2)c1,90,11%,24%,3%,-11%,13%
N#CC(=Cc1ccnc2ccccc12)c1ccccc1,-26,?,-1%,/,21µM*,-17%
COc1ccc2c(c1)Sc1ccccc1N2,-25,?,-11%,-10%,16µM*,?
CCN(CC)CCCNC(=O)Cn1nc(C)n2c(cc3sccc32)c1=O,/,2%,/,/,-10%,/
COc1ccc(Cc2nnc(N/N=C/c3ccc(O)cc3)[nH]c2=O)cc1OC,-130*,1µM*,?,-9%,0.65µM*,?
Cc1cnc(NC(=O)COc2cccc3c2OC(C)(C)C3)s1,-9,?,-11%,3%,?,6.5µM*
